Measurements as given in PubChem BioAssay.
Unmarked numbers belong to inactive results. The rule behind the calls is not given here.

Biological target: Pantothenate synthetase (Mycobacterium tuberculosis (strain ATCC 25618 / H37Rv)) (UniProt P9WIL5)
Experiment: Coupled enzyme confirmation of inhibitors against recombinant Mtb PanC (AID 375);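 note: 0% = full reaction with vehicle and 100% = no enzyme background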
Details: coupled enzyme assay; at 10 µM, stronger effect = higher value

Chain of Pantothenate synthetase (Mycobacterium tuberculosis (strain ATCC 25618 / H37Rv)) (P9WIL5 whole entry, looked up): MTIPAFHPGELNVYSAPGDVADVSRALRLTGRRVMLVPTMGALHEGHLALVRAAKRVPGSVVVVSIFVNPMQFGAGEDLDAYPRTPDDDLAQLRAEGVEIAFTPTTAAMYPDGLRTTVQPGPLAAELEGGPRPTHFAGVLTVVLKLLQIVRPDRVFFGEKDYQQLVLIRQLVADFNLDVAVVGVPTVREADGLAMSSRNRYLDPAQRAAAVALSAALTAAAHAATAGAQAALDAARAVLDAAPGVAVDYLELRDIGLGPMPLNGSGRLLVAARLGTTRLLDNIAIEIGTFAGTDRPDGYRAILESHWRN

| SMILES | inhibition [%] |
| --- | --- |
| COc1ccccc1C(=O)N1CCCC(c2nc(-c3cc(OC)c(OC)c(OC)c3)no2)C1 (stereo not given) | 0 |
| C=CCn1c(SCC(=O)Nc2ccc3c(c2)OCO3)nc2ccccc2c1=O | 2 |
| O=C(NCc1ccco1)c1cccc(-c2nnc(-c3ccccc3)o2)c1 | 0 |
| Cc1c(C)c2ccc(OC3CCCCC3=O)cc2oc1=O (stereo not given) | 2 |
| C=CCSc1nc(N)c(C(=O)Nc2ccccc2C)cc1C(N)=O | 0 |
| COC(=O)CN(c1ccc2c(c1)OCO2)S(C)(=O)=O | 4 |
| CCOc1ncccc1C(=O)Nc1ccc(Cl)cc1 | 2 |
| CC1CCCN(S(=O)(=O)c2coc(C(N)=O)c2)C1 (stereo not given) | 0 |
| COc1cc(OC)c(C2N(C)c3ccccc3N2C)cc1OC | 0 |
| O=C(CC1(O)C(=O)Nc2ccccc21)c1ccc2c(c1)OCO2 (stereo not given) | 0 |
| Cc1nc2ncnn2c(C)c1CCC(=O)NCCCN1CCN(c2cccc(Cl)c2)CC1 | 0 |
| O=C(COC(=O)c1ccc(S(=O)(=O)Nc2ccccc2)cc1)NCCN1C(=O)CSC1=O | 0 |
| c1ccc(-c2noc(C3CCCCC3)n2)nc1 | 0 |
| CCOc1ccc(/C=N/n2cnnc2)cc1 | 3 |
| CN(C)/C=c1\sc2c(C#N)cc(C(=O)c3ccc(Br)cc3)n2c1=O | 5 |
| O=C1C2C3C=CC(C3)C2C(=O)N1Cc1ccccc1 (stereo not given) | 6 |
| Cc1ccc(S(=O)(=O)NCC(=O)OCN2C(=O)c3ccccc3C2=O)cc1 | 4 |
| N#CCCn1cnc2ccccc21 | 0 |
| COc1ccc(/C(O)=C2/C(=O)C(=O)N(Cc3cccnc3)C2c2ccncc2)cc1F (stereo not given) | 4 |
| COc1ccc(CCN(C)CCCC(C#N)(c2ccc(OC)c(OC)c2)C(C)C)cc1OC (stereo not given) | 0 |

| SMILES | inhibition [%] |
| --- | --- |
| C=CCOc1ccc(/C=N/n2cncn2)cc1OC | 0 |
| CSc1nc2c(ccc3ccccc32)o1 | 2 |
| CC(C)(C)c1nnc(NC(=O)C2CCN(c3ncccn3)CC2)s1 | 1 |
| CC(C)(C)OC(=O)N1CCCC1C(=O)N1CCc2ccccc21 (stereo not given) | 0 |
| CC(O)c1nc2ccccc2n1C1CCCCC1 (stereo not given) | 0 |
| CCn1c(C)c(CCC(=O)O)c(=O)n2nc(-c3ccccc3OC)cc12 | 0 |
| O=C(NCC(=O)N(c1cnc2ccccc2c1)C(C(=O)NC1CCCC1)c1ccncc1)c1ccco1 (stereo not given) | 0 |
| Cc1cn2c(-c3ccncc3)nnc2s1 | 0 |
| CS(=O)(=O)Nc1ccc(C(=O)NCc2ccco2)cc1 | 0 |
| Cc1cc(C)n2nc(C(=O)NCc3ccco3)nc2n1 | 3 |
| O=C(NCCN1CCOCC1)c1ccc2c(c1)N(Cc1ccccc1)C(=O)CS2 | 0 |
| O=C(CSc1nc2ccccc2o1)N1CCN(c2ccc(Cl)cc2)CC1 | 0 |
| CCN(CC)CCCN1C(=O)C(=O)/C(=C(/O)c2ccccc2)C1c1ccccn1 (stereo not given) | 0 |
| Cc1nc2cc(Cl)ccc2n1CCO | 2 |
| CCOC(=O)CSc1nc2ccccc2c(=O)n1NC(=O)c1ccccc1 | 1 |
| NC(=O)C1CCN(C(=O)c2cc3n(n2)C(C(F)(F)F)CC(c2ccco2)N3)CC1 (stereo not given) | 0 |
| c1cncc(-c2nnc3n2N=C(c2cccs2)CS3)c1 | 6 |
| Cc1ccc(CCC(=O)Nc2ccc(S(N)(=O)=O)cc2)o1 | 1 |
| CCC(C)NC(=O)c1cc(-c2ccc(OC)cc2)on1 (stereo not given) | 0 |
| CC1(C)CC(CCNC(=O)c2ccco2)CC(C)(C)N1 | 0 |
